# According to PubChem BioAssay (NCI):
# This is part of a sample that, as a whole, favours compounds with a hit. Of some 83,000 tested, about 20% had one in any assay.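 A percent growth of 40 corresponds to 60% growth inhibition; 0 means no net growth; -100 means all cells died. Active threshold: below 10.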 Calls of active or inactive are those of the source.
# Tested on: UO-31 renal
# Assay: NCI-60 one-dose screen, 48 h (100 = growth as untreated, 0 = no growth, -100 = all killed)
# Conditions: 10 µM unless noted
# Protocol: Growth inhibition of the UO-31 human tumor cell line is measured as a screen for anti-cancer activity. Cells are grown in 96 well plates and exposed to the test compound for 48 hours. Compounds are tested at a single concentration, which is 10^-5 M for most compounds. The reported endpoint is percent growth (GI% or GIPRCNT), where numbers from 0 - 100% represent growth inhibition, and numbers from -100% - 0 represent cell death. For example, a value of 40 represents 60% growth inhibition. A value of 0 means no net growth occurred over the course of the experiment. A value of -40 indicates 40% of cells at the beginning of the experiment died by the end of the experiment. A value of -100 means all cells are dead at the end of the experiment.
# NCI-60 Human Tumor Cell Lines Screen was performed using the standard one-dose NCI protocol, which is described in more detail at https://dtp.cancer.gov/discovery_development/nci-60/default.htm.
# Compounds with GIPRCNT values below 10 were considered active. Activity score was based on GIPRCNT using the following formula: […]
# Score is 0 for GIPRCNT values of 100 or above, 50 for GIPRCNT values of 0, and 100 for GIPRCNT values of -100.
row,Compound,growth
1,Nc1ncc([N+](=O)[O-])cn1,90% (inactive)
2,O=[N+]([O-])c1ccc(-c2nc(N(CCO)CCO)c3ccccc3n2)o1,-40.6% (active)
3,CCN(CC)c1ccc2nc3ccc(N=Nc4ccc(N(C)C)cc4)cc3[n+](-c3ccccc3)c2c1,-55.1% (active)
4,O=C(O)C1CCCN1C(=O)OCc1ccccc1 (stereo not given),80.9% (inactive)
5,N#Cc1ccc(OC(=O)Nc2cc(Cl)cc(Cl)c2)cc1,5.42% [100 µM] (active)
6,S=C=Nc1ccc2ccccc2c1,85.1% (inactive)
7,c1ccc(Nc2ccccn2)nc1,96.7% (inactive)
8,NNc1ncnc2c1ncn2C1OC(CO)C(O)C1O (stereo not given),38.1% (inactive)
9,Clc1ccc(-c2noc(/C=C\c3ccccc3)n2)cc1,83.5% (inactive)
10,Cc1cccc(C)c1NC(=S)/N=C\c1c(O)[nH]c(=O)[nH]c1=O,89.5% (inactive)
11,Cc1ccc(/C=N/NC(N)=S)s1,90.5% (inactive)
12,O=[N+]([O-])c1c(Cl)ncnc1Cl,101% (inactive)
13,BrCc1cccc(C[P+](c2ccccc2)(c2ccccc2)c2ccccc2)c1,70.7% (inactive)
14,Cc1ccc(C)c(CN(C)C)c1O,90.1% (inactive)
15,Cc1cc(=O)n(Nc2ccccc2)c(O)c1C#N,62% (inactive)
16,CCOC(=O)c1cc(Cl)c(O)c(Cl)c1,92.3% (inactive)
17,CS(=O)CC(=N\O)/C(CS(C)=O)=N\O (stereo not given),85.3% (inactive)
18,C1C[S+]2CC[S+]1CC2,106% (inactive)
19,CC(=O)OCC1OC(n2cnc3c(=S)nc(N)[nH]c32)C(OC(C)=O)C1OC(C)=O (stereo not given),72.6% (inactive)
20,O=C1CSc2ccccc2N1,69.2% (inactive)

row,Compound,growth
1,CC(C)(C)NCCC(O)c1cc(C(F)(F)F)nc2c(C(F)(F)F)cccc12 (stereo not given),45.7% (inactive)
2,Cc1ccc(S(=O)(=O)NC(=O)NCCSSCCNC(=O)NS(=O)(=O)c2ccc(C)cc2)cc1,90.3% (inactive)
3,O=C(CCl)Oc1ccc([N+](=O)[O-])cc1,60.8% (inactive)
4,CCOC(=O)C1(N)CCCCC1,79.6% (inactive)
5,Cc1nc(C)c(C(=O)O)cc1C(=O)O,97.2% (inactive)
6,Cc1cc(CC(=O)NCCO)n(CCO)c(=O)c1,94.4% (inactive)
7,O=C(Oc1ccccc1Cl)c1ccc(Cl)cc1Cl,85.4% (inactive)
8,CCOC(=O)/C(C#N)=C\c1c[nH]c2ccccc12,69.6% (inactive)
9,CC(=O)C[n+]1ccc(C)cc1Sc1ccccc1C,78.5% (inactive)
10,Cc1ccc(Cc2ccc(C)cc2)cc1,81.1% (inactive)
11,CCNCC(C)(C)O,83.6% (inactive)
12,COc1ccc(NNS(=O)(=O)O)cc1,90.4% (inactive)
13,CCOC(=O)C(C#N)=C1CCN(C)CC1,87.5% (inactive)
14,CN1C(=O)NC(c2ccc(Cl)cc2)(c2ccc(Cl)cc2)C1=O,61.5% (inactive)
15,CCN(CC)CCN1CNC(=S)NC1,83.7% (inactive)
16,Nc1ncnc(Nc2ccc(C(F)(F)F)cc2)n1,97.8% (inactive)
17,Cc1cc(C(=O)NN)c(C#N)c(=O)[nH]1,88.3% (inactive)
18,CN=S(=O)(OCCCCCOS(=O)(=NC)c1ccc(C)cc1)c1ccc(C)cc1 (stereo not given),49.4% (inactive)
19,O=C(Nc1cccc(Cl)c1)c1ccc(Cl)cc1Cl,82.7% (inactive)
20,Cc1ccc([N+](=O)[O-])c(C)n1,74.1% (inactive)
